# Several values for one entry are separate records, joined by “and”; a condition that tells them apart may be missing. Identical values can stand only once. Activity calls are given as the source filed them. Rule for the calls: active = hit-call score of the fitted dose curve at least 0.9, where 1 is the maximum; inactive = score below 0.9.
# Read-out: Monokine induced gamma interferon (MIG), CXCL9 (gene 4283)
# Assay: BSK_3C_MIG: BioMAP Diversity Plus: 3C Assay for Monokine induced gamma interferon (MIG) Biomarker Activity (AID 2283021);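 for AC50: MIG protein level measured by immunoassay in the treated endothelial cultures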
# Details: primary human endothelial cells (HUVEC); actives raise or lower the signal
# Procedure: BSK_3C is a cell-based, multiplexed-readout assay that uses umbilical vein endothelium, a human vascular primary cell, with measurements taken at 24 hours after chemical dosing in a 96-well plate.BSK_3C_MIG is an assay component measured in the BSK_3C assay. It measures MIG antibody related to regulation of gene expression using ELISA technology.Data from the assay component BSK_3C_MIG was analyzed into 1 assay endpoint. This assay endpoint, BSK_3C_MIG, was analyzed with bidirectional fitting relative to DMSO as the negative control and baseline of activity. Using a type of binding reporter, gain or loss-of-signal activity can be used to understand changes in the signaling as they relate to the gene CXCL9. Furthermore, this assay endpoint can be referred to as a primary readout, because this assay has produced multiple assay endpoints where this one serves a signaling function. To generalize the intended target to other relatable targets, this assay endpoint is annotated to the cytokine intended target family, where the subfamily is chemotactic factor.
# The levels of cell surface (or secreted, indicated by the prefix "s") biomarker endpoints were measured by ELISA. Overt cytotoxicity to cells in confluent adherent cultures (all systems other than the BT system) was assessed by measuring total protein levels using sulforhodamine B (SRB) staining in parallel cultures at the time of biomarker measurements, indicated as SRB endpoints. For proliferation assays for adherent cell types, individual cell types are cultured at sub-confluence and relative cell numbers quantified by SRB staining at time points optimized for each system (48 h: 3C and CASM3C systems; 72 h: BT and HDF3CGF systems; 96 h: SAg system). SRB was performed by staining cells with 0.1% SRB after fixation with 10% TCA and reading wells at 560 nm.Viability and proliferation of PBMC (T cells) was quantified by Alamar Blue reduction for the SAg and BT systems. For PBMC viability (referred to as PBMC Cytotoxicity within the assay endpoint names), cells were plated (75,000/well in a 96-well plate) and then chemical samples added for 1 h before addition of activators, SEB and TSST-1 (20 ng/mL final concentration each). Cells were incubated for 90 h. Then, Alamar Blue (20 uL/well) (Invitrogen, Cat DAL1100) was added for 6 h, and the plates were read with a fluorescence microplate reader at 546/580 nm (excitation/emission). For PBMC proliferation, cells were plated and activated as above but incubated for only 16 h prior to addition of Alamar Blue. Plates were read after 6 h.
SMILES,AC50,outcome
C=CC(=O)OCC(Br)CBr (stereo unspecified),33 µM (active),–
C#CC1(O)CC[C@H]2[C@@H]3CCC4=CCCC[C@@H]4[C@H]3CC[C@@]21C (stereo partly specified),12.9 µM (active),–
CCCCC(CC)COCC1CO1 (stereo unspecified),–,inactive
c1ccc2c(c1)ccc1ncccc12,–,inactive
C=CCOCC(O)CCl (stereo unspecified),–,inactive
c1ccc(-c2ccccn2)nc1,–,inactive
CCCCC/C=C\C/C=C\CCCCCCCC(=O)OC,31.4 µM (active),–
O=C(Nc1ccccc1SSc1ccccc1NC(=O)c1ccccc1)c1ccccc1,–,inactive
CCCCNc1ccc(NCCCC)c2c1C(=O)c1ccccc1C2=O,–,inactive
CC1OC1C1CCC2(C)OC2C1 (stereo unspecified),–,inactive
O=C(Cl)c1cc(C(=O)Cl)cc(C(=O)Cl)c1,29.3 µM (active),–
CC(C)(c1cc(Br)c(OCCO)c(Br)c1)c1cc(Br)c(OCCO)c(Br)c1,27.6 µM (active),–
CCO[Si](C)(OCC)OCC,–,inactive
O=Nc1ccc(O)cc1,–,inactive
C=CCOc1c(Br)cc(Br)cc1Br,–,inactive
CCOC(=O)c1ccccc1C(=C1C=C(Br)C(=O)C(Br)=C1)c1cc(Br)c(O)c(Br)c1,23.6 µM (active) and 21.7 µM (active),–
c1ccc2c(c1)ccc1cc3c(ccc4ccccc43)cc12,–,inactive
COCc1c(C(C)C)nc(C(C)C)c(/C=C/[C@@H](O)C[C@@H](O)CC(=O)O)c1-c1ccc(F)cc1,–,inactive

SMILES,AC50,outcome
CCCCC(CC)COC(=O)c1ccccc1O (stereo unspecified),–,inactive
N#[N+]c1ccc2c(S(=O)(=O)[O-])cccc2c1O,–,inactive
CCOc1nc(F)cc2nc(S(=O)(=O)Nc3c(Cl)cccc3C(=O)OC)nn12,–,inactive
COc1ccc2nc(N)sc2c1,–,inactive
O=C1CCCN1CCO,–,inactive
C=C[Si](OC(C)=O)(OC(C)=O)OC(C)=O,–,inactive
C/C=C\C/C=C/CCCCCCCCOC(C)=O,–,inactive
C=CC=CC=CCCCCC,–,inactive
CCO[Si](CCCN=C=O)(OCC)OCC,–,inactive
CCCCCCCCc1ccc(Nc2ccc(CCCCCCCC)cc2)cc1,–,inactive
CO[Si](OC)(OC)c1ccccc1,–,inactive
S=C(NC1CCCCC1)NC1CCCCC1,–,inactive
O=c1c2ccccc2oc2ccccc12,–,inactive
O=C(c1ccc(O)cc1)c1ccc(O)cc1O,–,inactive
CCCCCCCCCCCCCCCC[N+](C)(C)CC,4.05 µM (active),–
CN1C(=O)N(C)C(O)C1O (stereo unspecified),–,inactive
CC(C)C(=O)C(C)C,–,inactive
Nc1ccc(N)c(Cl)c1,–,inactive

# — PubChem BioAssay (EPA / NIEHS)
